Results published in PubChem BioAssay AID1529 (NMMLSC, 2009).
About 4,200 (1.4%) of roughly 290,000 compounds were called active. The sample holds actives, similar compounds and a random draw of the others, so the mix is not that of the screen. Values without a mark were called inactive.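 The calls were made as follows: active = binding response more than 3 SD above or below the average of its plate-row segment, actives on both sides; inconclusive = wells at one plate position flagged as instrument error; inactive = the rest.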

molecular target: Mitogen-activated protein kinase kinase kinase 3 (Homo sapiens) (UniProt Q99759); test: modulators of MEKK3-MEK5 PB1 binding, primary screen, biochemical, wildtype MEKK3, multiplex bead flow cytometry, Alexa488-MEK5 (AID 1529); conditions: bead-based flow cytometry, Alexa488-MEK5 binding to MEKK3; at 10 µM; actives lie on both sides; 0 = blocked by unlabeled MEK5, 100 = vehicle;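 also: Alexa488 bead fluorescence after subtracting the streptavidin-only scavenger bead signal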
Sequence (Q99759 whole entry, looked up): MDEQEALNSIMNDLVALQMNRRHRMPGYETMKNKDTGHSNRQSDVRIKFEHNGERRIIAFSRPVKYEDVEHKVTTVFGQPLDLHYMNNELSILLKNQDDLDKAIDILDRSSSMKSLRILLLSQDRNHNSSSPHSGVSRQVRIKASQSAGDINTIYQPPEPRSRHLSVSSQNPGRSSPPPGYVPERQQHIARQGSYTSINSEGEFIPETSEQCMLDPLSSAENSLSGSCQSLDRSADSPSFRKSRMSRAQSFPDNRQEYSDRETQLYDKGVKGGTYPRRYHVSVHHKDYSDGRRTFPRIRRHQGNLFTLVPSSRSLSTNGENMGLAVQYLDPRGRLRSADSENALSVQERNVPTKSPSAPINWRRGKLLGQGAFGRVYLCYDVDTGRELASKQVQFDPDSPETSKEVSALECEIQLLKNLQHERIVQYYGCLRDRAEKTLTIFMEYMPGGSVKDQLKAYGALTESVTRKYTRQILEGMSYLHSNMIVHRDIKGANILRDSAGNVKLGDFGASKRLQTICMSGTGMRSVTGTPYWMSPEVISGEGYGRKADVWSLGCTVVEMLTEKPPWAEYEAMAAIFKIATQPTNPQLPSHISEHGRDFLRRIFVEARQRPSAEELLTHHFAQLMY

Row | Structure (SMILES) | binding response (% of control)
1 | O=C(O)C1=NN(c2c(F)c(F)cc(F)c2F)C(=O)CC1 | 95%
2 | CCc1nnc(NC(=O)c2c(O)c3c([nH]c2=O)CCCC3)s1 | 105%
3 | CCOCCCN(C)C1CCN(C(=O)c2oc3ccccc3c2NC(=O)Cc2cccc([N+](=O)[O-])c2)CC1 | 99%
4 | CCOC(=O)CSc1nnc(CNc2nc(-c3ccccc3)cs2)n1C | 92%
5 | OCc1ccc(OCCCOc2cccc3cccnc23)cc1 | 106%
6 | CCOc1ccc(CN2CCNC(=O)C2CC(=O)NCCCC2CCCC2)cc1 (configuration not stated) | 102%
7 | CC(=O)Nc1cccc(Oc2cc(C#N)c(C#N)cc2N2CCOCC2)c1 | 97%
8 | Cc1cc2cc(CNC(=O)c3cccs3)ccc2[nH]1 | 73% [inhibitor] (active)
9 | Cc1noc(C)c1S(=O)(=O)Nc1ccc(C(=O)O)cc1 | 98%
10 | CCN1/C(=C\c2ccc3ccccc3[n+]2CC)Sc2cc(C)ccc21 | 70% [inhibitor] (active)
11 | Cc1csc(NC(=O)CSc2nnc(-c3cccnc3)o2)n1 | 99%
12 | O=C(NCc1ccccc1Cl)c1csc2c1CCCCC2 | 96%
13 | CCC(CC)c1nnc(NC(=O)C2CCN(C(=O)c3ccco3)CC2)s1 | 102%
14 | CC(=O)Nc1ccc(S(=O)(=O)N(C)c2nc3ccccc3nc2Cl)cc1 | 103%
15 | Cc1cc(=O)oc2c3c(cc(OCC(=O)N[C@H](C(=O)O)c4ccccc4)c12)OC(C)(C)CC3 | 97%
16 | C#CCOc1ccccc1/C=C1/C(=O)ON=C1C | 110%
17 | COC(=O)CCNC(=O)c1ccc2[nH]c(C)c(C)c2c1 | 102%
18 | CCO[C@H]1OC(C(=O)N2CCCCCCC2)=C[C@@H](c2ccc(C(F)(F)F)cc2)[C@@H]1CCCO | 107%
19 | COC(=O)c1cccc(N(C(=O)CNC(=O)c2cccs2)C(C(=O)NCC2CCCO2)c2ccc(OC)c(OC)c2)c1 (configuration not stated) | 100%
20 | CCCC(=O)N1c2ccccc2NC2=C(C(=O)CCC2)C1c1ccc(F)cc1 (configuration not stated) | 100%
21 | COc1cc(OC)cc(C(=O)OCC(=O)Nc2sccc2C(N)=O)c1 | 97%
22 | O=C(CCCO)N/N=C/c1cc(Br)ccc1O | 129% (active)
23 | CCNC(=O)Nc1ccc(S(=O)(=O)Nc2cnc(C)nc2C)cc1 | 101%

Row | Structure (SMILES) | binding response (% of control)
24 | Cc1cc(OCCOc2cccc3cccnc23)c(C)cc1Cl | 101%
25 | CCC(=C/c1sc2ccc3ccccc3c2[n+]1C)/C=C1\Sc2ccc3ccccc3c2N1C | 23% [inhibitor] (active)
26 | Cc1cccc(Nc2nc(NCCO)nc(N3CCCC3)n2)c1 | 106%
27 | Cc1ccccc1Cn1c(=O)[nH]c2ccccc21 | 52%
28 | Cn1nnc2cc(C(=O)NCCC3=CCCCC3)ccc21 | 99%
29 | O=[N+]([O-])c1ccccc1NCc1ccccc1Cl | 66%
30 | CCN1/C(=C/c2ccc3ccc(C)cc3[n+]2CC)Sc2ccccc21 | 95%
31 | CC(=O)c1ccc(NC(=S)NC(=O)CC(C)C)cc1 | 104%
32 | Cc1occc(=O)c1OCc1c(Cl)cccc1Cl | 102%
33 | COc1ccc(CCn2c(NCCCN3CCOCC3)nc3c2c(=O)[nH]c(=O)n3C)cc1 | 101%
34 | CC(=O)c1cccc(NC(=S)N2CCN(S(C)(=O)=O)CC2)c1 | 102%
35 | O=S(=O)(c1ccccc1)N1CN(Cc2ccc(F)cc2)c2nc3ccccc3nc21 | 85%
36 | Cc1ccc(Nc2nc(CSc3nnc(-c4ccncc4)n3-c3ccccc3C)cs2)cc1 | 138% (active)
37 | Cc1cc(C)cc(NC(=S)NCCCN2CCOCC2)c1 | 117%
38 | C#CC(C)(C)NC(=O)c1cnc(-c2ccccc2)nc1-c1ccccc1 | 105%
39 | O=C(CN1C(=O)CSC1=O)N1CCCC(Nc2ccc(F)cc2)C1 (configuration not stated) | 102%
40 | N/C(=N\OS(=O)(=O)c1cccc([N+](=O)[O-])c1)c1ccncc1 | 145% (active)
41 | c1ccc(CCc2nc(-c3ccncc3)no2)cc1 | 105%
42 | COc1ccc(C)cc1NC(=O)CN(C)S(=O)(=O)c1ccc2c(c1)n(C)c(=O)c(=O)n2C | 101%
43 | COC(=O)[C@@H]1CC(O)CN1C(=O)C12CC3CC(CC(C3)C1)C2 (some centres not stated) | 96%
44 | Cc1cccc(NC(=O)c2cc([N+](=O)[O-])ccc2N2CCN(C)CC2)c1 | 105%
45 | CC1(C)OC(=O)N2CCc3ccccc3C21C (configuration not stated) | 129% (active)
46 | CC1(C)CC[C@]2(C(=O)O)CC[C@]3(C)C(=CCC4[C@@]5(C)CC[C@H](O)C(C)(C)C5[C@H](O)C[C@]43C)[C@@H]2C1 (some centres not stated) | 101%

Row | Structure (SMILES) | binding response (% of control)
47 | O=C(CSc1nccc(=O)[nH]1)Nc1ccc(N2CCOCC2)c(Cl)c1 | 99%
48 | C/C(CC(=O)NC(C)(C)C)=N\NC(=O)c1ccco1 | 140% (active)
49 | CC1(C)Cc2cccc(OCC(=O)N3CCN(c4ccc([N+](=O)[O-])cc4)CC3)c2O1 | 59% [inhibitor] (active)
50 | COc1cccc(OC)c1C(=O)Nc1ccc(Cc2ccncc2)cc1 | 147% (active)
51 | CCn1cc(CN2CCN(CC(C)(C)C)C(CCO)C2)c2ccccc21 (configuration not stated) | 107%
52 | O=c1c2ccccc2nnn1CSc1nnnn1-c1ccccc1 | 101%
53 | COc1ccc(Cl)cc1NC(=O)CNc1ccccc1F | 104%
54 | COc1ccc(S(=O)(=O)N2CN(CCc3ccc(OC)c(OC)c3)c3nc4ccccc4nc32)cc1 | 64% [inhibitor] (active)
55 | C=CCN1C(=NC(=O)COc2ccccc2)SC2CS(=O)(=O)CC21 (configuration not stated) | 102%
56 | COc1cc(NC(=S)NCc2ccco2)c(OC)cc1Cl | 71% [inhibitor] (active)
57 | CCOC(=O)c1sc2nc(C)[nH]c(=O)c2c1C | 97%
58 | Cc1noc(C)c1S(=O)(=O)N(C)Cc1ccccc1 | 3% [inhibitor] (active)
59 | CC(=O)Nc1ccc(NC(=S)NC(=O)c2ccc([N+](=O)[O-])c(C)c2)cc1 | 97%
60 | CC(=O)Nc1cccc(OCC(=O)/C=C2\N(C)c3ccccc3C2(C)C)c1 | 62% [inhibitor] (active)
61 | Cn1nccc1C(=O)NC1CCCc2c1cnn2-c1ccccc1F (configuration not stated) | 101%
62 | Cc1ccc(CN(CC(=O)NC2CCCCC2)C(=O)c2csnn2)cc1 | 103%
63 | Cc1[nH]c2ccc(C(=O)N3CCN(C)CC3)cc2c1C | 99%
64 | Cc1ccc2c(c1)N(C(=O)CCC(=O)NCc1cccnc1)CCO2 | 100%
65 | O=C(Cc1ccccc1)NNS(=O)(=O)c1ccc([N+](=O)[O-])cc1 | 95%
66 | O=C(COc1ccccc1Cl)Nc1ccc(C(=O)c2ccc(C(=O)O)cc2)cc1 | 104%
67 | Cc1cccc(CSc2nnc(C)c(=O)n2N)c1 | 128% (active)
68 | CCCCn1c(SCC(=O)NCCc2ccc(OC)c(OC)c2)nc2c1c(=O)n(C)c(=O)n2C | 0% [inhibitor] (active)
69 | CCNC(=O)c1cnn(-c2ccccc2)c1-c1ccccc1 | 103%

Row | Structure (SMILES) | binding response (% of control)
70 | COC(=O)c1nc2n(n1)C(c1ccc([N+](=O)[O-])cc1)C(C(=O)Nc1ccc(Cl)cc1)=C(C)N2 (configuration not stated) | 139% (active)
71 | COc1ccc(OCCCCN2CCC(C)CC2)cc1 | 108%
72 | O=C1CC(N2CCN(c3ccc(F)cc3)CC2)C(=O)N1c1ccccc1 (configuration not stated) | 100%
73 | CCO[C@@H]1OC(C(=O)N2CCOCC2)=C[C@H](C)[C@H]1CCCO | 99%
74 | CCc1ccc(NC(=O)COC(=O)c2cccs2)cc1 | 101%
75 | COCc1cc(C)nc2sc(C(=O)NC3CCCCC3)c(N)c12 | 101%
76 | CNC(C)C#Cc1ccc2sc3cc(OC)c(OC)cc3c(=O)c2c1 (configuration not stated) | 110%
77 | O=C(O)CSc1nnc(-c2ccc3c(c2)OCO3)n1-c1ccccc1 | 103%
78 | CCOC(=O)CCc1c(C)c(C#N)c2[nH]c3ccccc3n2c1=O | 109%
79 | C#CCOCCOCCOCCNc1nc(N2CCN(C(=O)C([C@@H](C)CC)n3cc(C(N)COC(=O)C(F)(F)F)nn3)CC2)nc(N2CCN(C(=O)[C@H](Cc3ccc(O)cc3)n3cc(C(N)[C@H](C)CC)nn3)CC2)n1 (some centres not stated) | 104%
80 | CCSc1nnc(SCC(=O)NNC(=O)c2ccccc2F)s1 | 101%
81 | CCOc1ccc(CN2CCN(Cc3c[nH]c4ccccc34)CC2)cc1 | 99%
82 | O=C(Cc1cccs1)Nc1cccc(-c2nc3ccccc3[nH]2)c1 | 107%
83 | CCOC(=O)CNC(=O)CSc1ncccc1-c1nc2ccccc2[nH]1 | 108%
84 | Cn1c2ccccc2c(=O)c2c(=O)n(Cc3ccco3)c(COc3ccccc3)nc21 | 130% (active)
85 | O=C(CN(C(=O)c1csnn1)c1ccc(Br)cc1)NC1CCCC1 | 101%
86 | CCCOc1ccc(C(=O)NCCc2ccccc2)cc1 | 97%
87 | CCOc1cccc(OCCCOc2cccc3cccnc23)c1 | 143% (active)
88 | Cc1ccccc1C(=O)Nc1ccc(N2CCCCCC2)cc1 | 80%
89 | CCC(C)[C@H](NC(=O)N1c2ccccc2NC(=O)[C@@H]1C(C)C)C(=O)N[C@@H](Cc1ccccc1)C(=O)O (some centres not stated) | 101%
90 | CCCCc1nnc(NC(=O)CSc2nc(C)cc(=O)[nH]2)s1 | 98%
91 | COc1ccc(NC(=O)N2CCCC(C(=O)Nc3ccccc3OC)C2)cc1 (configuration not stated) | 100%
92 | CCOC(=O)CC1C(=O)NCCN1c1nc2c(C)cccn2c(=O)c1/C=C1\SC(=S)N(C(C)CC)C1=O (configuration not stated) | 93%
